Where “and” joins values, the source holds several entries; their conditions need not be identical. Identical values can stand only once. Results filed as inconclusive are left out. A structure can be active in one record and inactive in another. Calls of active or inactive are those of the source. Calls come from the whole dose curve; as a rule, active = well fitted curve in the direction sought with a large enough effect; inconclusive = small, poorly fitted or top-dose-only effect, or another doubt; inactive = no such curve, though single readings can be large; an effect the other way counts as inactive or inconclusive.
Experiments:
[1] = system: SC27B; assay: qHTS profiling for inhibitors of Plasmodium falciparum proliferation (AID 504749); note: nearly all actives have a fitted effect of over 60% in size; note: potency is the fitted concentration of half-maximal effect; conditions: P. falciparum in erythrocytes, SYBR Green DNA, 72 h; series mostly up to 28.7 µM
Procedure, shortened: (§1)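 Quantitative HTS: compounds pinned into medium, infected erythrocytes added (0.3% parasitemia, 2.5% hematocrit), 72 h culture at 37 C under 5% CO2. Saponin/Triton lysis with SYBR Green I, overnight RT, then fluorescence read.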

[2] = system: TAB109; assay: as above; conditions: P. falciparum in erythrocytes, SYBR Green DNA, 72 h; series mostly up to 28.7 µM
Procedure, shortened: as §1

[3] = system: TAB113; assay: as above; conditions: P. falciparum in erythrocytes, SYBR Green DNA, 72 h; series mostly up to 28.7 µM
Procedure, shortened: as §1

[4] = system: TAB165; assay: as above; conditions: P. falciparum in erythrocytes, SYBR Green DNA, 72 h; series mostly up to 28.7 µM
Procedure, shortened: as §1

[5] = system: W2; assay: as above; conditions: P. falciparum in erythrocytes, SYBR Green DNA, 72 h; series mostly up to 28.7 µM
Procedure, shortened: as §1

[6] = system: CRL-7250; assay: Cytotoxic Profiling of Annotated Libraries Using Quantitative High-Throughput Screening (AID 1296008); conditions: Five cell lines viability, CellTiter-Glo ATP luminescence, 48-72 h; max response: stronger effect = lower value; note: nearly all actives have a fitted effect of over 60% in size; note: potency is the fitted concentration of half-maximal effect; for max response: % is set by controls: 0 for no effect and ±100 for the full control effect
Procedure, shortened: (§2)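 Compounds were pin-transferred onto cells and incubated 48 or 72 hr at 37 degree Celsius, 95% humidity. CellTiter-Glo was added, plates sat 10 min at room temperature, then ATP-coupled luminescence was imaged as the viability read-out.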

[7] = system: HaCat; assay: as above; conditions: Five cell lines viability, CellTiter-Glo ATP luminescence, 48-72 h; max response: stronger effect = lower value
Procedure, shortened: as §2

[8] = system: KB-3-1; assay: as above; conditions: Five cell lines viability, CellTiter-Glo ATP luminescence, 48-72 h; max response: stronger effect = lower value
Procedure, shortened: as §2

[9] = system: NIH3T3; assay: as above; conditions: Five cell lines viability, CellTiter-Glo ATP luminescence, 48-72 h; max response: stronger effect = lower value
Procedure, shortened: as §2

[10] = system: HACAT; assay: qHTS assay to identify novel small-molecules to repurpose for Merkel cell carcinoma treatment (AID 1296009); conditions: MCC and control cell lines, CellTiter-Glo viability, 72 h; series mostly up to 44.8 µM; note: nearly all actives have a fitted effect of over 60% in size; note: potency is the fitted concentration of half-maximal effect
Procedure, shortened: (§3)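 Viability readout: ATP luminescence (CellTiter-Glo) after 72 hr drug exposure at 37 degree celsius. Dose-response format was 8 points for NPC and 11 points for MIPE; data normalized to in-plate controls.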

[11] = system: MCC-13; assay: as above; conditions: MCC and control cell lines, CellTiter-Glo viability, 72 h; series mostly up to 46 µM
Procedure, shortened: as §3

[12] = system: MCC-26; assay: as above; conditions: MCC and control cell lines, CellTiter-Glo viability, 72 h; series mostly up to 46 µM
Procedure, shortened: as §3

[13] = system: MKL-1; assay: as above; conditions: MCC and control cell lines, CellTiter-Glo viability, 72 h; series mostly up to 46 µM
Procedure, shortened: as §3

[14] = system: MKL-2; assay: as above; conditions: MCC and control cell lines, CellTiter-Glo viability, 72 h; series mostly up to 46 µM
Procedure, shortened: as §3

[15] = system: UISO; assay: as above; conditions: MCC and control cell lines, CellTiter-Glo viability, 72 h; series mostly up to 46 µM
Procedure, shortened: as §3

[16] = system: WaGa; assay: as above; conditions: MCC and control cell lines, CellTiter-Glo viability, 72 h; series mostly up to 46 µM
Procedure, shortened: as §3

[17] = system: C33A; assay: Primary qHTS to identify gynecologic anti-cancer compounds using libraries of approved drugs and bioactive compounds (AID 1345084); conditions: Gynecologic cancer cell panel viability, ATPlite luminescence, 48 h; series mostly up to 57.5 µM; note: % is set by controls: 0 for no effect and ±100 for the full control effect; nearly all actives have a fitted effect of over 55% in size
Procedure, shortened: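 Measured: luminescence after ATPlite addition (15 min, RT). Exposure: 48 h, 37 C, 5% CO2.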

[18] = system: HEK293; assay: Cytotoxic Profiling of Annotated Libraries Using Quantitative High-Throughput Screening (AID 1296008); conditions: Five cell lines viability, CellTiter-Glo ATP luminescence, 48-72 h; max response: stronger effect = lower value; note: nearly all actives have a fitted effect of over 60% in size; note: potency is the fitted concentration of half-maximal effect; for max response: % is set by controls: 0 for no effect and ±100 for the full control effect
Procedure, shortened: as §2

[19] = system: NIH3T3; assay: qHTS assay to identify novel small-molecules to repurpose for Merkel cell carcinoma treatment (AID 1296009); conditions: MCC and control cell lines, CellTiter-Glo viability, 72 h; series mostly up to 44.8 µM; note: nearly all actives have a fitted effect of over 60% in size; note: potency is the fitted concentration of half-maximal effect
Procedure, shortened: as §3

O=C(c1ccc(OCCN2CCCCC2)cc1)c1c(-c2ccc(O)cc2)sc2cc(O)ccc12
active: Potency [1] 8.91 µM | Potency [2] 7.94 µM | Potency [3] 5.01 µM | Potency [4] 2.82 µM | Potency [5] 3.01 µM | Potency [7] 16.8 µM | Potency [9] 18.8 µM | Potency [14] 15 µM
inactive: outcome [6] | outcome [7] | max response [8] -14.1% and -7.5% | max response [9] -12.5% | outcome [10] | Potency [11] | Potency [12] | Potency [13] | Potency [15] | Potency [16] | Potency [17]

Cn1c(=O)c2[nH]cnc2n(C)c1=O
inactive: Potency [1] | Potency [2] | Potency [3] | Potency [4] | Potency [5] | Potency [17]

CN1CCN2c3ccccc3Cc3ccccc3C2C1 (configuration not stated)
inactive: Potency [1] | Potency [2] | Potency [3] | Potency [4]

C[C@@H]1CC(=O)NN=C1c1ccc(NN=C(C#N)C#N)cc1
inactive: outcome [6] | max response [7] -5.36% and -8.18% | max response [8] -4.37% | Potency [11] | Potency [12] | Potency [13] | Potency [17]
active: Potency [7] 18.7 µM | Potency [14] 8.41 µM and 7.5 µM | Potency [15] 21.1 µM
23.7 µM (active) and inactive: Potency [16]

O=c1[nH]cc(F)c(=O)[nH]1
inactive: max response [8] 22.7% and -20.8% | Potency [11] | Potency [12] | Potency [13] | Potency [14]
active: Potency [18] 11.8 µM | Potency [9] 3.76 µM and 2.96 µM | Potency [16] 10.5 µM

CN(Cc1cnc2nc(N)nc(N)c2n1)c1ccc(C(=O)N[C@@H](CCC(=O)O)C(=O)O)cc1
active: Potency [1] 0.178 µM | Potency [6] 0.119 µM | Potency [18] 29.9 nM and 33.2 nM | Potency [7] 0.418 µM | Potency [8] 0.0372 µM | Potency [9] 266 nM and 332 nM | Potency [13] 10.5 µM
inactive: Potency [2] | Potency [4] | Potency [12] | Potency [14]

Nc1c2c(nc3ccccc13)CCCC2
active: Potency [2] 8.91 µM | Potency [7] 26.4 µM
inactive: Potency [1] | Potency [3] | outcome [6] | outcome [7] | outcome [8] | outcome [9] | outcome [10] | Potency [11] | Potency [12] | Potency [13] | Potency [14] | outcome [19] | Potency [15] | Potency [16] | Potency [17]

COc1cc2nc(N3CCN(C(=O)C4COc5ccccc5O4)CC3)nc(N)c2cc1OC (configuration not stated)
inactive: max response [7] -6.13% | outcome [7] | max response [8] 19.6% and -6.62% | max response [9] -16.5% | outcome [9] | outcome [10] | Potency [11] | Potency [12] | Potency [13] | Potency [14] | outcome [19] | Potency [15] | Potency [16] | Potency [17]

CN(C)C(=O)C(CCN1CCC(O)(c2ccc(Cl)cc2)CC1)(c1ccccc1)c1ccccc1
inactive: max response [6] -63.2% | Potency [11] | Potency [12] | Potency [13]
active: Potency [18] 13.2 µM and 10.6 µM | Potency [8] 20.9 µM | Potency [14] 18.7 µM

CCOC(=O)c1ncn2c1CN(C)C(=O)c1cc(F)ccc1-2
inactive: Potency [1] | Potency [2] | Potency [3] | Potency [4] | Potency [5] | Potency [17]

CNCCCC12CCC(c3ccccc31)c1ccccc12
inactive: Potency [1] | Potency [2] | Potency [3] | max response [7] -20.8% and 4.86% | max response [8] 3.46% | Potency [11] | Potency [12]
active: Potency [5] 6.01 µM | Potency [18] 11.9 µM and 16.6 µM | Potency [14] 23.5 µM
29.9 µM (active) and inactive: Potency [16]

OCCN1CCN(CCCN2c3ccccc3Sc3ccc(C(F)(F)F)cc32)CC1
active: Potency [1] 8.91 µM | Potency [2] 7.08 µM | Potency [3] 8.91 µM | Potency [4] 12.6 µM | Potency [5] 1.51 µM | Potency [8] 20.6 µM | Potency [9] 13.2 µM | Potency [13] 21.1 µM | Potency [14] 20.9 µM and 21.1 µM | Potency [16] 20.9 µM
inactive: max response [6] 1.65% | max response [7] -28.3% and -6.1% | Potency [11] | Potency [12] | Potency [15] | Potency [17]

CC#C[C@]1(O)CC[C@H]2[C@@H]3CCC4=CC(=O)CCC4=C3[C@@H](c3ccc(N(C)C)cc3)C[C@@]21C
inactive and 105 nM (active): Potency [13]
active: Potency [1] 7.94 µM | Potency [2] 11.2 µM | Potency [3] 8.91 µM | Potency [4] 6.31 µM | Potency [5] 6.75 µM | Potency [18] 9.35 µM | Potency [14] 21.1 µM and 93.5 nM | Potency [15] 2.96 µM
inactive: max response [6] -15.2% | max response [7] -29.4% and -8.42% | max response [8] -19.9% | max response [9] -20.2% and -3.41% | Potency [11] | Potency [12] | Potency [17]

CN1CCC(=C2c3ccccc3CC(=O)c3sccc32)CC1
active: Potency [5] 1.2 µM | Potency [14] 9.44 µM | Potency [16] 29.9 µM
inactive: max response [6] 4.7% and -3.04% | max response [7] 0.22% | outcome [7] | max response [8] -4.06% | max response [9] -5.39% | outcome [9] | outcome [10] | Potency [11] | Potency [12] | Potency [13] | outcome [19] | Potency [15] | Potency [17]
